# The list is not random: actives were taken first. Their share in the collection is about 1.7%.
# TLR9-MyD88 inh: TLR9-MyD88 interaction inhibition; Q9NR96+Q99836; CHO BLA complementation TLR9-MyD88, CCF4 FRET ratio; inhibition, % at 4.98 µM; 340,000 compounds, 0.21% hits;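 active = inhibition above the mean over all tested compounds plus 3 SD, cut at about 21% in these data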
# ABCB6 inh MLPCN: inhibitors of human ABC transporter ABCB6; Q9NP58; K562-ABCB6 porphyrin accumulation, flow cytometry, 1 h; active compounds read low; fluorescence ratio to DMSO, % at 10 µM; 360,000 compounds, 0.19% hits;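 active = fluorescence ratio to DMSO below 75%, the collection mean minus 3 SD; inconclusive = too few cells collected in the well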;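 note: signal is porphyrin accumulated inside mitochondria; lower ratio means ABCB6 inhibition with less porphyrin fluorescence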
# Target sequence (Q9NP58 whole entry, looked up): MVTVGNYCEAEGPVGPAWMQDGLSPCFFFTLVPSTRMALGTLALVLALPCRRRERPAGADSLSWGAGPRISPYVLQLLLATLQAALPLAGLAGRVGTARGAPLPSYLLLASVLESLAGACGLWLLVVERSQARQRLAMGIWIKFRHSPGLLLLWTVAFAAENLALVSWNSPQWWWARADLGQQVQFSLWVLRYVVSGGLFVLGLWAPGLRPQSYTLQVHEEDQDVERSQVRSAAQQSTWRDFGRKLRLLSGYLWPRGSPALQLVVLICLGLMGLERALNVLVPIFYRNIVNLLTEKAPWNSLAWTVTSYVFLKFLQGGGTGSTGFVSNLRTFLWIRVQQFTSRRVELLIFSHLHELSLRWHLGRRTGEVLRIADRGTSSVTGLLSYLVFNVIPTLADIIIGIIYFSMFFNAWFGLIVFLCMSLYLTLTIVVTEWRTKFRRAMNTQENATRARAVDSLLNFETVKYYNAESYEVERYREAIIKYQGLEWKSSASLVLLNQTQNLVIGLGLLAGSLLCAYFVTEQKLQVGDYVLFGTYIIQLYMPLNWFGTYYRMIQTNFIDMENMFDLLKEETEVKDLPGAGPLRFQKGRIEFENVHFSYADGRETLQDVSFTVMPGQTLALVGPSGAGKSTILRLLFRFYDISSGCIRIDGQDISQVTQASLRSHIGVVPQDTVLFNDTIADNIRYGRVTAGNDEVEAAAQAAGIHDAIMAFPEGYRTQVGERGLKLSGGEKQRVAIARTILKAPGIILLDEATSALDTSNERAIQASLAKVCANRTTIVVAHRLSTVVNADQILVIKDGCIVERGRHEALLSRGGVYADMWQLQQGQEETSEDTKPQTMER
# TLR4-MyD88 BLA: blocks binding of human TLR4 to MyD88. AID 861. 200,000 compounds, 0.18% hits. O00206+Q99836. inhibition, % at 8.4 µM. HeLa CL3-4 TLR4/MyD88 BLA complementation, FRET ratio; in the data active = inhibition above about 25%
# NOD2-RIPK2 inh: blocks binding of human NOD2 to RIPK2 | O43353 | CHO BLA complementation NOD2-RIPK2, CCF4 ratio | inhibition, % at 4.98 µM | 360,000 compounds, 0.38% hits; in the data active = inhibition above about 21%
# Myeloid diff 2: promotes myeloid progenitor differentiation; calls only at 10 µM; AID 624256; ER-HoxA9 myeloid progenitors, lysozyme-GFP differentiation, flow cytometry; 360,000 compounds, 1% hits;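 active = normalized GFP-positive differentiation at or above the plate's own cutoff, the solvent-only control mean plus 3 SD; inconclusive = no clear call, values can overlap the other calls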;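 note: cells exposed to compound for four days before flow analysis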
# TLR4 MyD88 cnf: confirmation of human TLR4-MyD88 binding inhibitors. AID 941. shares compounds with TLR4-MyD88 BLA. HeLa CL3-4 BLA complementation, CCF4 FRET ratio. 350 compounds, 50% hits. inhibition, % at 8.4 µM;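 active = mean inhibition across three repeat runs above about 25% carried over from the earlier screen, limit read from the data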
# BLA inh HeLa: inhibits beta-lactamase activity, counter-screen to TLR4-MyD88 binding inhibitors; HeLa BLA reporter, CCF4 FRET ratio; inhibition, % at 8.4 µM; shares compounds with TLR4-MyD88 BLA; 350 compounds, 63% hits;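 active = mean inhibition over three repeats above about 26% taken from the earlier screen, limit read from the data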;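 note: HeLa cells stably expressing beta-lactamase reporter as counterscreen for TLR4-MyD88 inhibitors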
# TLR9-MyD88 conf: TLR9-MyD88 interaction inhibition, confirmation; 680 compounds, 51% hits; shares compounds with TLR9-MyD88 inh; CHO TLR9/MyD88 BLA complementation, CCF4 FRET ratio; inhibition, % at 4.98 µM;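 active = mean inhibition across three repeats above about 21% taken from the earlier screen, limit read from the data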;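 note: blue over green emission ratio reports constitutive TLR9 MyD88 association via BLA complementation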
# BLA counter-1: counter-screen for TLR9-MyD88 inhibitors: non-selective beta-lactamase inhibitors; AID 540251; shares compounds with TLR9-MyD88 inh; inhibition, % at 4.98 µM; 680 compounds, 7% hits; CHO-BLA cells, CCF4 FRET ratio, BLA reporter;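 active = mean inhibition above a 50% cutoff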;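 note: counterscreen of TLR9-MyD88 hits on CMV-driven BLA in CHO-K1 cells; higher means less blue over green ratio so more BLA blockade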
# TLR9 CHO cytotox: counter-screen for TLR9-MyD88 inhibitors: cytotoxicity in CHO cells. luminescence. inhibition, % at 4.98 µM. 680 compounds, 39% hits. shares compounds with TLR9-MyD88 inh. AID 588336; in the data active = inhibition above about 11%
# NOD2 RIPK2 conf: NOD2-RIPK2 interaction inhibition confirmed | inhibition, % at 4.98 µM | AID 624370 | CHO cells, NOD2-RIPK2 BLA complementation, CCF4 FRET | shares compounds with NOD2-RIPK2 inh | 1,200 compounds, 70% hits;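 active = mean inhibition across replicates above a set limit taken from the earlier primary screen, cut at about 21% in these data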
# BLA counter-2: NOD2-RIPK2 counterscreen BLA reporter activity; shares compounds with NOD2-RIPK2 inh; CHO BLA reporter, CCF4 FRET ratio; inhibition, % at 4.98 µM; 1,200 compounds, 57% hits; AID 624371;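 active = mean inhibition above the low-control mean inhibition plus three low-control SD, cut at about 11% in these data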
# Numbers stand for hits; i = inactive; ? = inconclusive; nt = not tested or not shown; + = active, no number.
SMILES,TLR9-MyD88 inh,ABCB6 inh MLPCN,TLR4-MyD88 BLA,NOD2-RIPK2 inh,Myeloid diff 2,TLR4 MyD88 cnf,BLA inh HeLa,TLR9-MyD88 conf,BLA counter-1,TLR9 CHO cytotox,NOD2 RIPK2 conf,BLA counter-2
O=C1c2cccc3c(N4CCCCC4)ccc(c23)C(=O)N1c1ccccc1O,49,i,28,52,+,26,39,32,i,i,60,66
O=S(=O)(c1ccccc1)N1CC=C(c2ccccc2)CC1,i,i,i,i,i,nt,nt,nt,nt,nt,nt,nt
CCOC(=O)CS(=O)(=O)c1nc(-c2ccccc2)cc(C(F)(F)F)n1,30,i,25,85,i,i,i,30,i,100,85,27
CCN1CCc2c(sc(NC(=O)Nc3ccc(Cl)c(Cl)c3)c2C(N)=O)C1,48,i,35,41,+,38,60,i,i,20,24,30
CN(C)c1ccc(/C=C/C(=O)c2cccc(Br)c2)cc1,33,i,63,60,i,66,90,27,i,i,64,68
COc1ccc(-n2c(-c3ccc(Br)cc3)c[n+]3c2CCc2ccccc2-3)cc1,i,i,26,i,i,25,i,nt,nt,nt,nt,nt
CC(C)C(=O)Nc1cccc(-c2nc3ccccc3o2)c1,i,i,26,i,i,i,i,nt,nt,nt,nt,nt
CCOC(=O)Cn1c(=O)c(-c2ccccc2N)nc2ccccc21,i,i,nt,i,i,nt,nt,nt,nt,nt,nt,nt
CN(C)c1ccc(/C=C/c2nc3ccccc3s2)cc1,30,i,45,22,+,44,68,46,59,26,57,70
CC1(C(=O)NS(=O)(=O)c2ccccc2Cl)CCN1C(=O)c1ccccc1 (centres undefined),nt,i,nt,i,i,nt,nt,nt,nt,nt,nt,nt
CC(OC(=O)CCC(=O)c1cccs1)C(=O)NC1CCCCC1C (centres undefined),i,i,nt,i,i,nt,nt,nt,nt,nt,nt,nt
CC(=O)C1=NN(c2ccccc2)C(c2ccc3c(c2)OCO3)N1c1ccccc1 (centres undefined),i,i,28,21,i,i,36,nt,nt,nt,39,49
CCn1c(Cl)c(C=O)s/c1=N\S(=O)(=O)c1ccccc1,48,38,nt,94,?,nt,nt,53,i,96,98,38
Cn1c(-c2c(N)n(-c3ccccc3)c3nc4ccccc4nc23)nc2ccccc21,47,i,54,55,i,49,76,42,i,12,71,73
COc1ccc(OC)c(S(=O)(=O)N2CCN(c3ccccc3)CC2)c1,i,i,nt,i,i,nt,nt,nt,nt,nt,nt,nt
COC(=O)c1sc(S(=O)(=O)NC(Cc2ccccc2)C(=O)O)c(C(=O)OC)c1C (centres undefined),i,i,nt,i,i,nt,nt,nt,nt,nt,nt,nt
CC1(C)CC(=O)C(C(C2=C(O)CC(C)(C)CC2=O)c2cccs2)C(=O)C1 (centres undefined),i,i,25,i,i,i,i,nt,nt,nt,nt,nt
COc1ccc(-c2cc(N)n(S(=O)(=O)c3c(F)c(F)c(F)c(F)c3F)n2)cc1OC,i,i,27,59,?,i,i,nt,nt,nt,86,18
Cc1ccc(NC(=O)CN(C)C(=O)Cn2ncc(Cl)c(Cl)c2=O)cc1,i,i,32,25,?,i,i,nt,nt,nt,23,i
CCCN1C(=O)/C(=C/c2ccc(N3CCCC3)c(C)c2)NC1=S,35,i,37,35,+,37,69,26,i,i,49,55
Cc1ccc(S(=O)(=O)N2CCN(C(=O)COC(=O)c3ccc(O)cc3)CC2)c(C)c1,i,i,nt,i,i,nt,nt,nt,nt,nt,nt,nt
CCCCNc1c2c3c(cccc3n(C)c1=O)C(=O)c1ccccc1-2,36,i,41,47,i,26,47,26,i,i,52,58
Cc1ccc(NC(=O)CCc2c(C)nc3ncnn3c2C)cc1,i,i,i,i,i,nt,nt,nt,nt,nt,nt,nt
COc1ccc(Nc2c(-c3ccc(F)cc3)nc3nc(C)cc(C)n23)cc1,nt,i,nt,i,i,nt,nt,nt,nt,nt,nt,nt
CNC(=O)COC(=O)c1ccccc1C(=O)c1ccc(Cl)c([N+](=O)[O-])c1,25,i,32,24,?,i,i,23,i,i,53,i
SMILES,TLR9-MyD88 inh,ABCB6 inh MLPCN,TLR4-MyD88 BLA,NOD2-RIPK2 inh,Myeloid diff 2,TLR4 MyD88 cnf,BLA inh HeLa,TLR9-MyD88 conf,BLA counter-1,TLR9 CHO cytotox,NOD2 RIPK2 conf,BLA counter-2
Cc1ccccc1NS(=O)(=O)c1nnc(NC(=O)C(C)C)s1,i,i,nt,i,i,nt,nt,nt,nt,nt,nt,nt
CC(=O)Nc1ccc(NC(=O)C2Cc3c(-c4ccc5c(c4)OCO5)ccnc3O2)cc1 (centres undefined),nt,i,nt,i,i,nt,nt,nt,nt,nt,nt,nt
CCOC(=O)C1=C(CSc2nc(-c3ccccc3)ccc2C#N)OC(N)=C(C#N)C1c1cccnc1 (centres undefined),i,i,27,21,+,i,i,nt,nt,nt,26,37
COc1ccc(C)cc1S(=O)(=O)NCC(c1ccc2c(c1)OCO2)N1CCOCC1 (centres undefined),i,i,nt,i,i,nt,nt,nt,nt,nt,nt,nt
CN(C)NC(=S)Nc1ccc2nc(-c3ccccn3)c(-c3ccccn3)nc2c1,i,i,i,i,i,nt,nt,nt,nt,nt,nt,nt
COc1ccc(NC(=S)NNc2ccc(S(=O)(=O)Nc3ccccc3C(=O)O)cc2[N+](=O)[O-])cc1,i,i,nt,i,i,nt,nt,nt,nt,nt,nt,nt
C/C(CCc1ccc2c(c1)OCO2)=N\N=C1\NC(=O)CC(C(=O)Nc2ccccc2F)S1 (centres undefined),i,i,i,i,i,nt,nt,nt,nt,nt,nt,nt
O=C(c1cccc(-c2nnc(-c3ccccc3)o2)c1)N1CCCCC1,i,i,28,i,i,i,i,nt,nt,nt,nt,nt
Cc1nc(N2N=C3/C(=C/c4ccc(F)cc4)CCCC3C2c2ccc(F)cc2)sc1C(=O)N(C)C (centres undefined),i,i,41,42,i,37,65,nt,nt,nt,57,65
O=C(NCc1ccc2c(c1)OCO2)OCc1ccccc1,nt,nt,nt,i,i,nt,nt,nt,nt,nt,nt,nt
O=C(COc1ccccc1Cl)NCCCNC(=O)c1ccncc1,i,i,nt,i,i,nt,nt,nt,nt,nt,nt,nt
COCOc1ccc(-c2ncc(OC)nc2NC(=O)c2cc(C)oc2C)cc1,nt,i,nt,i,i,nt,nt,nt,nt,nt,nt,nt
COc1ccc(NC(=O)c2ccc(COc3ccccc3OC)o2)cc1OC,i,i,i,i,i,nt,nt,nt,nt,nt,nt,nt
Cn1c(=O)c(NCCc2ccccc2)c2c3c(cccc31)C(=O)c1ccccc1-2,37,i,39,38,+,39,64,37,i,i,63,71
O=C(Cc1cn2ccsc2n1)NCc1ccccc1,i,i,i,i,i,nt,nt,nt,nt,nt,nt,nt
CCOC(=O)C1=CCN(S(=O)(=O)c2ccccc2Br)C1c1ccc(Cl)c(Cl)c1 (centres undefined),nt,i,nt,i,i,nt,nt,nt,nt,nt,nt,nt
CC1(C(=O)NS(=O)(=O)c2cccc(C#N)c2)CCN1C(=O)CC1CCCC1 (centres undefined),nt,i,nt,i,i,nt,nt,nt,nt,nt,nt,nt
